# In PubChem BioAssay (EPA / NIEHS):
# Activity calls are given as the source filed them. The calls were made as follows: active = hit-call score of the fitted dose curve at least 0.9, where 1 is the maximum; inactive = score below 0.9.
# Assays:
# [1] = read-out: Transforming growth factor beta 1 (TGFb1), TGFB1 (gene 7040); experiment: BSK_KF3CT_TGFb1: BioMAP Diversity Plus: KF3CT Assay for Transforming growth factor beta 1 (TGFb1) Biomarker Activity (AID 2283072); settings: primary human keratinocytes with fibroblasts; actives raise or lower the signal
# Method in brief: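 Signal changes in either direction, relative to DMSO, define activity here. TGF-b1 is read by ELISA from a human keratinocyte-fibroblast co-culture 24 h post-dose.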
# [2] = read-out: C-C motif chemokine 2 (Homo sapiens) (UniProt P13500); experiment: BSK_KF3CT_MCP1: BioMAP Diversity Plus: KF3CT Assay for Monocyte Chemoattractant Protein 1 (MCP1/CCL2) Biomarker Activity (AID 2283073); settings: primary human keratinocytes with fibroblasts; actives raise or lower the signal
# Method in brief: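 ELISA readout of MCP-1 after 24 h chemical dosing of a human skin primary co-culture of keratinocytes and foreskin fibroblasts. Activity was fitted in both directions against DMSO.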
# [3] = read-out: Matrix Metallopeptidase 9 (MMP9), MMP9 (gene 4318); experiment: BSK_KF3CT_MMP9: BioMAP Diversity Plus: KF3CT Assay for Matrix Metallopeptidase 9 (MMP9) Biomarker Activity (AID 2283074); settings: primary human keratinocytes with fibroblasts; actives raise or lower the signal;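 as to AC50: MMP9 protein level quantified by ELISA in the co-culture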
# Method in brief: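 Human keratinocyte and foreskin fibroblast co-culture exposed to chemicals for 24 h; MMP9 biomarker measured by ELISA, bidirectional fitting relative to DMSO; cytotoxicity tracked by SRB total protein staining in parallel cultures.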
# [4] = read-out: urokinase plasminogen activator (uPA), PLAU (gene 5328); experiment: BSK_KF3CT_uPA: BioMAP Diversity Plus: KF3CT Assay for urokinase plasminogen activator (uPA) Biomarker Activity (AID 2283075); settings: primary human keratinocytes with fibroblasts; actives raise or lower the signal
# Method in brief: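 Primary human keratinocyte/foreskin fibroblast co-culture exposed to chemical; uPA measured by ELISA at 24 h. Bidirectional fit versus DMSO, with parallel SRB total-protein staining for cytotoxicity.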
# [5] = read-out: CD40, CD40 (gene 958); experiment: BSK_LPS_CD40: BioMAP Diversity Plus: LPS Assay for CD40 Biomarker Activity (AID 2283076); settings: primary human HUVEC with PBMC; actives raise or lower the signal
# Method in brief: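 Cells were dosed, incubated 24 h, then assayed for CD40 by ELISA. Gain or loss of signal was analysed relative to DMSO controls. The culture paired human umbilical vein endothelium with peripheral blood mononuclear cells.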
# [6] = read-out: E-selectin (Homo sapiens) (UniProt P16581); experiment: BSK_LPS_Eselectin: BioMAP Diversity Plus: LPS Assay for Eselectin Biomarker Activity (AID 2283077); settings: primary human HUVEC with PBMC; actives raise or lower the signal
# Method in brief: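 Primary human vascular co-culture (endothelium plus PBMC) was dosed with chemical, then E-selectin quantified by ELISA at 24 h. Endpoint values derive from bidirectional curve fitting relative to DMSO.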
# [7] = read-out: Interleukin-8 (IL8), CXCL8 (gene 3576); experiment: BSK_LPS_IL8: BioMAP Diversity Plus: LPS Assay for Interleukin-8 (IL8) Biomarker Activity (AID 2283078); settings: primary human HUVEC with PBMC; actives raise or lower the signal
# Method in brief: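 Readout is IL-8 by ELISA, taken 24 h after compounds were added to LPS-stimulated endothelial/PBMC co-cultures. Both increases and decreases relative to DMSO control were scored through bidirectional fitting.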
# [8] = BSK_LPS_SRB: Viability Assessment in the BioMAP Diversity Plus: LPS Assay (AID 2283079); settings: primary human HUVEC with PBMC;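 also: total protein by sulforhodamine B absorbance as a cytotoxicity measure; measured one day after compound addition; fitted in both directions against DMSO so loss or gain of signal counts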
# Method in brief: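 Readout is SRB absorbance at 560 nm (0.1% stain, TCA-fixed parallel cultures) as a total-protein cytotoxicity measure. Cells: primary human umbilical vein endothelium plus peripheral blood mononuclear cells, 24 h after chemical exposure; DMSO served as baseline.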
# [9] = read-out: Interleukin-1 alpha (IL1a), IL1A (gene 3552); experiment: BSK_LPS_IL1a: BioMAP Diversity Plus: LPS Assay for Interleukin-1 alpha (IL1a) Biomarker Activity (AID 2283080); settings: primary human HUVEC with PBMC; actives raise or lower the signal
# Method in brief: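 ELISA read-out of IL-1 alpha from a human primary vascular co-culture (endothelium plus PBMC) under LPS, sampled 24 hours post-dosing. Activity was fitted in both directions relative to DMSO controls.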
# [10] = read-out: Monocyte Chemoattractant Protein-1 (MCP1), CCL2 (gene 6347); experiment: BSK_LPS_MCP1: BioMAP Diversity Plus: LPS Assay for Monocyte Chemoattractant Protein-1 (MCP1) Biomarker Activity (AID 2283081); settings: primary human HUVEC with PBMC; actives raise or lower the signal
# Method in brief: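 Human endothelial–PBMC co-cultures were dosed with chemical, then LPS-driven MCP-1 levels were quantified by ELISA at 24 h. Activity in either direction was fitted versus DMSO negative control.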
# [11] = BSK_LPS_PGE2: BioMAP Diversity Plus: LPS Assay for Prostaglandin E2 (PGE2) Biomarker Activity (AID 2283082); settings: primary human HUVEC with PBMC; actives raise or lower the signal;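 as to AC50: secreted prostaglandin E2 measured by ELISA in LPS-stimulated co-culture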
# Method in brief: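 Endpoint derived from bidirectional curve fitting versus DMSO of ELISA-measured PGE2 in LPS-stimulated human primary vascular co-culture (HUVEC with PBMC) harvested at 24 h.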
# [12] = read-out: Macrophage colony-stimulating factor (MCSF), CSF1 (gene 1435); experiment: BSK_LPS_MCSF: BioMAP Diversity Plus: LPS Assay for Macrophage colony-stimulating factor (MCSF) Biomarker Activity (AID 2283083); settings: primary human HUVEC with PBMC; actives raise or lower the signal
# Method in brief: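 ELISA readout of M-CSF after 24 h compound exposure in a human endothelial/PBMC co-culture. Activity, in either direction, is fitted relative to DMSO vehicle.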
# [13] = read-out: Tumor necrosis factor (Homo sapiens) (UniProt P01375); experiment: BSK_LPS_TNFa: BioMAP Diversity Plus: LPS Assay for Tumour Necrosis Factor alpha (TNFa) Biomarker Activity (AID 2283085); settings: primary human HUVEC with PBMC; actives raise or lower the signal
# Method in brief: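 Primary human vascular co-culture of HUVEC and PBMC; TNFa ELISA 24 h after treatment, analysed as increase or decrease relative to DMSO control.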
# [14] = read-out: Vascular cell adhesion molecule 1 (VCAM1), VCAM1 (gene 7412); experiment: BSK_LPS_VCAM1: BioMAP Diversity Plus: LPS Assay for Vascular cell adhesion molecule 1 (VCAM1) Biomarker Activity (AID 2283086); settings: primary human HUVEC with PBMC; actives raise or lower the signal
# Method in brief: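 Primary human vascular co-culture (umbilical vein endothelium plus PBMC) stimulated with LPS received chemical; 24 h later VCAM-1 was read by ELISA. Overt cytotoxicity was assessed by sulforhodamine B staining of parallel cultures at the same time point.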
# [15] = read-out: CD38, CD38 (gene 952); experiment: BSK_SAg_CD38: BioMAP Diversity Plus: SAg Assay for CD38 Biomarker Activity (AID 2283087); settings: primary human HUVEC with PBMC; actives raise or lower the signal
# Method in brief: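 Fluorescence ELISA of cell-surface CD38 served as the read-out, with either increase or decrease fitted against DMSO controls. Cells were a human umbilical vein endothelium plus PBMC co-culture under SEB/TSST-1 stimulation, measured 24 h after dosing.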
# [16] = read-out: CD40, CD40 (gene 958); experiment: BSK_SAg_CD40: BioMAP Diversity Plus: SAg Assay for CD40 Biomarker Activity (AID 2283088); settings: primary human HUVEC with PBMC; actives raise or lower the signal
# Method in brief: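 Compounds were dosed onto a human primary endothelial–PBMC co-culture, and after 24 h CD40 was quantified by ELISA using a fluorescence signal. Activity in either direction was fitted relative to DMSO.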
# [17] = read-out: CD69, CD69 (gene 969); experiment: BSK_SAg_CD69: BioMAP Diversity Plus: SAg Assay for CD69 Biomarker Activity (AID 2283089); settings: primary human HUVEC with PBMC; actives raise or lower the signal;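 as to AC50: cell surface CD69 protein quantified by ELISA with fluorescence detection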
# Method in brief: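 Primary human vascular co-culture (umbilical vein endothelium with peripheral blood mononuclear cells) exposed to test chemical for 24 h. CD69 levels quantified by fluorescence ELISA; DMSO served as negative control for bidirectional fitting.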
# [18] = read-out: Monocyte Chemoattractant Protein-1 (MCP1), CCL2 (gene 6347); experiment: BSK_SAg_MCP1: BioMAP Diversity Plus: SAg Assay for Monocyte Chemoattractant Protein-1 (MCP1) Biomarker Activity (AID 2283090); settings: primary human HUVEC with PBMC; actives raise or lower the signal
# Method in brief: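 MCP-1 levels in the endothelial–PBMC SAg co-culture were quantified by ELISA at 24 h post-dosing; both increases and decreases versus DMSO scored. Cytotoxicity monitored by SRB total protein in parallel cultures.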
# [19] = read-out: E-selectin (Homo sapiens) (UniProt P16581); experiment: BSK_SAg_Eselectin: BioMAP Diversity Plus: SAg Assay for Eselectin Biomarker Activity (AID 2283091); settings: primary human HUVEC with PBMC; actives raise or lower the signal
# Method in brief: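 Co-culture: HUVEC + PBMC. Dose compound; 24 h. ELISA for E-selectin. Bidirectional fit vs DMSO.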
# [20] = read-out: Tissue Factor, F3 (gene 2152); experiment: BSK_LPS_TissueFactor: BioMAP Diversity Plus: LPS Assay for Tissue Factor Biomarker Activity (AID 2283084); settings: primary human HUVEC with PBMC; actives raise or lower the signal
# Method in brief: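 ELISA signal for cell-surface Tissue Factor (CD142) was read 24 h after compound dosing of an LPS-stimulated human endothelial–PBMC primary co-culture. Gain or loss of signal was scored relative to DMSO.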
# Sequence of Tumor necrosis factor (Homo sapiens) (P01375 whole entry, looked up): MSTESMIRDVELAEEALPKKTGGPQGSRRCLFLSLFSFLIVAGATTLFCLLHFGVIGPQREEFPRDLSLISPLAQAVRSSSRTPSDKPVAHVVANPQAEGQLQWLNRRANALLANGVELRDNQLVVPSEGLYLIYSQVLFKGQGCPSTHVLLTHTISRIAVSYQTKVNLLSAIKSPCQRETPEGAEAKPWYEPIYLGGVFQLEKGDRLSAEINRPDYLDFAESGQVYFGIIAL
# Sequence of E-selectin (Homo sapiens) (P16581 whole entry, looked up): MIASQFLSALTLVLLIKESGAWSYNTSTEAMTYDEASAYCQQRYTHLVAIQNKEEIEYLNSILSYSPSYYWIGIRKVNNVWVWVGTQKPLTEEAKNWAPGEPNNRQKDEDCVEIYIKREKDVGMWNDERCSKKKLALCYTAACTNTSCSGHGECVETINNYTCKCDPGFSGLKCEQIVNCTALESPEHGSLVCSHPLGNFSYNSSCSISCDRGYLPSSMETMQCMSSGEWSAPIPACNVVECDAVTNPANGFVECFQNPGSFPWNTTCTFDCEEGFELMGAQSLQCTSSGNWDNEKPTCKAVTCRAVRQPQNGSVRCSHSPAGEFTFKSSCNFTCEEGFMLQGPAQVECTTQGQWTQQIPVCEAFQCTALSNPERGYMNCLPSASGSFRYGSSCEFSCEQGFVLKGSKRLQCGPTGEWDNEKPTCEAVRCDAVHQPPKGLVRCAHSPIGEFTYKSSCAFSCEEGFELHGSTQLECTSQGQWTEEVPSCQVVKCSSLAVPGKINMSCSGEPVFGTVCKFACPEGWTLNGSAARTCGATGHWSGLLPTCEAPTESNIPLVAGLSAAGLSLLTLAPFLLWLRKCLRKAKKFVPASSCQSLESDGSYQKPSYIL
compound,measurement,setting,value
Cc1cc(C(C)(C)c2ccc(O)c(C)c2)ccc1O,AC50,[1],10 µM (active)
same,outcome,[2],inactive
same,AC50,[3],15.2 µM (active)
same,outcome,[4],inactive
same,AC50,[5],14.3 µM (active)
same,outcome,[6],inactive
same,outcome,[7],inactive
same,AC50,[8],12.5 µM (active)
same,outcome,[9],inactive
same,outcome,[10],inactive
same,AC50,[11],4.51 µM (active)
same,AC50,[12],15.1 µM (active)
same,outcome,[13],inactive
same,outcome,[14],inactive
same,AC50,[15],14.7 µM (active)
same,AC50,[16],15.4 µM (active)
same,AC50,[17],15.4 µM (active)
same,AC50,[18],15.9 µM (active)
same,AC50,[19],14.8 µM (active)
CCOC(=O)C(SP(=S)(OC)OC)c1ccccc1 (centres undefined),AC50,[1],20 µM (active)
same,outcome,[2],inactive
same,outcome,[3],inactive
same,outcome,[4],inactive
same,outcome,[5],inactive
same,outcome,[6],inactive
same,outcome,[7],inactive
same,outcome,[8],inactive
same,outcome,[9],inactive
same,outcome,[10],inactive
same,outcome,[11],inactive
same,outcome,[12],inactive
same,outcome,[20],inactive
same,outcome,[13],inactive
same,AC50,[14],14.6 µM (active)
same,AC50,[15],20 µM (active)
same,outcome,[16],inactive
same,AC50,[17],20 µM (active)
same,outcome,[18],inactive
same,outcome,[19],inactive
OC(Cc1ccccc1Cl)(Cn1cncn1)C1(Cl)CC1 (centres undefined),outcome,[1],inactive
same,outcome,[2],inactive
same,outcome,[3],inactive
same,outcome,[4],inactive
same,outcome,[5],inactive
same,outcome,[6],inactive
same,outcome,[7],inactive
same,outcome,[8],inactive
same,outcome,[9],inactive
same,outcome,[10],inactive
same,AC50,[11],2.02 µM (active)
same,outcome,[12],inactive
same,outcome,[20],inactive
same,outcome,[13],inactive
same,outcome,[14],inactive
same,outcome,[15],inactive
same,outcome,[16],inactive
same,outcome,[17],inactive
same,outcome,[18],inactive
same,outcome,[19],inactive
